About 83,000 compounds went through this panel and 20% of them were active in at least one assay; those are over-represented in the sample as a whole.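 Step 1: grow cells in 96-well plates. Step 2: add test compound at a single concentration. Step 3: incubate 48 h. Step 4: record percent growth.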 A number with no mark means an inactive call. Calls of active or inactive are those of the source. Rule for the calls: active = growth percent below 10; inactive = the rest.
Each molecule was assayed on HL-60(TB) leukemia (assay: NCI-60 one-dose screen, 48 h (100 = growth as untreated, 0 = no growth, -100 = all killed)). Settings: 10 µM unless noted.

Question: How did the growth turn out when `Oc1ccc(F)c(Nc2nc(SCCN3CCOCC3)nc3c2cnn3CC(Cl)c2ccc(Br)cc2)c1` (stereo not drawn) was run?
Answer: 2.22% (active)

Question: With `COc1cc(/C=C/C(=O)c2cnn(-c3cc(=O)[nH]c4ccc(C)cc34)c2C)cc(OC)c1OC` as the molecule, how does the growth read?
Answer: -28.4% (active)

Question: `COC(=O)C[C@](O)(CCCC(C)(C)O)C(=O)O[C@H]1C(OC)=C[C@@]23CCCN2CCc2cc4c(cc2[C@@H]13)OCO4` was tested. Which growth did it give?
Answer: -30.3% (active)

Question: `N#Cc1c(-c2ccc(F)cc2)nc(SCc2ccc(F)cc2)nc1N1CCNCC1` was tested. Which growth did it give?
Answer: -7.81% (active)

Question: How did the growth turn out when `CC[C@]12C=CCN3CC[C@@]4(c5ccc(OC)cc5N(C)[C@H]4[C@@](O)(C(=O)OC)[C@@H]1OC(=O)CCCC[P+](c1ccc(F)cc1)(c1ccc(F)cc1)c1ccc(F)cc1)[C@@H]32` was run?
Answer: -32.2% (active)

Question: Which growth does the source give for `CCOC(=O)/C=C/c1cccc2c1C(=O)NC(C)(c1cc3cc(Cl)ccc3oc1=O)N2` (stereo not drawn) here?
Answer: 2.37% (active)

Question: `CCCCSc1nc(NCCc2c[nH]c3ccccc23)c(C#N)c(-c2ccc(OC)cc2)n1` was tested. Which growth did it give?
Answer: 42.5%

Question: With `Cn1cc(-c2cc(N)n3nc(-c4c[nH]c5ccccc45)cc3n2)c2ccccc21` as the molecule, how does the growth read?
Answer: -24.5% (active)
